PubChem BioAssay (NCI)
Several values for one entry are separate records, joined by “and”; a condition that tells them apart may be missing. Identical values can stand only once. This is part of a sample that, as a whole, favours compounds with a hit. Of some 83,000 tested, about 20% had one in any assay.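 Growth was measured after 48 h exposure to one concentration of compound in 96-well plates. Values under 10 count as active.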 Activity calls are given as the source filed them.

These molecules were tested on HL-60(TB) leukemia (assay: NCI-60 one-dose screen, 48 h (100 = growth as untreated, 0 = no growth, -100 = all killed)). Conditions: 10 µM unless noted.

| Compound | growth |
| --- | --- |
| N#C/C(=C\c1ccc2ccccc2c1)c1cc2ccccc2[nH]1 | 10.5% (inactive) |
| Oc1c(Br)cc(Br)c2ccc(Cn3cc(-c4ccccc4C(F)(F)F)nn3)nc12 | 0.588% (active) |
| COc1cc(OC)c2c(c1)c1nc3cc(C)c(C)cc3nc1n2CCN(C)C | 103% (inactive) |
| c1ccc(-c2nnn(-c3ccccc3)n2)cc1 | 88.9% (inactive) |
| Cc1nc2cncc(C#Cc3cncc(C(=O)Nc4ccc(CN5CCN(C)CC5)c(C(F)(F)F)c4)c3)c2nc1C | -8.15% (active) |
| CCCCC[C@@H]1Cc2cc(O)c(C(=O)O)c3c2[C@H](C[C@]2(OC[C@@H](CC(=O)[C@@](C)(CC)C(=O)OC)[C@@H]2C)O3)O1 | 116% (inactive) |
| CCC1=C[C@@H]2C[C@]3(C(=O)OC)c4[nH]c5ccccc5c4CC[N@+](CC(=O)Nc4cc5c(cc4OC)N(C)[C@H]4[C@@](O)(C(=O)OC)[C@H](OC(C)=O)[C@]6(CC)C=CCN7CC[C@]54[C@@H]76)(C2)[C@H]13 | 116% (inactive) |
| Cc1cc(C(=O)O)c(C)cc1C(=O)O | 113% (inactive) |
| CCCCN(CCCC)CC(C)(C)C(O)c1ccc(OC)c2ccccc12 (stereo not given) | 56.3% (inactive) |
| Oc1c(Cl)cc(Cl)cc1/C=N/Nc1nnc(N/N=C/c2cc(Cl)cc(Cl)c2O)c2ccccc12 | -24% (active) |
| O=C(Nc1cccc(-n2ccc3c(NC(=O)c4ccccc4)nccc32)c1)c1ccc(N2CCOCC2)c(C(F)(F)F)c1 | -7.22% (active) |
| O=C(N/N=C\c1cc(Cl)ccc1O)c1ccncc1 | 0% (active) |
| CCN(C(C)=O)c1ccc([N+](=O)[O-])cc1 | 114% (inactive) |
| COc1cnc2c(c1)C(=O)c1c-2n(CCCNCCO)c(=O)c2ccncc12 | 16.1% (inactive) |
| CCOC(=O)c1cn2ncnc(Oc3ccc(NC(=O)NCCN4CCOCC4)c(Cl)c3)c2c1C | 101% (inactive) |
| O=C(Nc1ccc(Cl)cc1)Nc1ccc(Cl)c(C(F)(F)F)c1 | -60.8% (active) |
| Cc1cc(C(=O)O)c(N)c(C)n1 | 102% (inactive) |
| COc1ccc(C2C(C#N)=C(N)Oc3n[nH]c(-c4cccs4)c32)cc1I (stereo not given) | 54.2% (inactive) |
| O=C(NCc1cccc(C(F)(F)F)c1)[C@H](CCC(=O)N1CCN(C2CCCCC2)CC1)N1C(=O)[C@@H](N2C(=O)OC[C@@H]2c2ccccc2)[C@H]1/C(Cl)=C/c1ccccc1 | 5.62% (active) |
| COc1ccc(C2C3=C(COC3=O)N(CCO)c3cc4c(cc32)OCCO4)cc1 (stereo not given) | 82.1% (inactive) |

| Compound | growth |
| --- | --- |
| N#Cc1ccc(-c2ccc3c(c2)NC(=O)/C3=C\c2ccc[nH]2)cc1 | 101% (inactive) |
| COc1ccc(/C=N/NC(=O)CCN2c3ccccc3Sc3ccccc32)cc1 | 82% (inactive) |
| O=C(C(=Cc1ccccc1)C(=O)c1ccccc1)c1ccccc1 | 13% (inactive) and 110% (inactive) |
| COc1ccc(-c2csc(NC(=O)CSc3nc(-c4ccccc4)cc(=O)[nH]3)n2)cc1 | 52.4% (inactive) |
| CCN(CC)CCOc1ccc(-c2nc3cc(Cl)ccc3s2)cc1 | -74.2% (active) |
| COc1cc2nc(-c3ccc(C(F)(F)F)cc3)cc(OCCN3CCCC3)c2cc1OC | 66.8% (inactive) |
| CC(=O)OCc1nc(C#N)c(N(C)C)o1 | 97.5% (inactive) |
| O=C1Nc2ccccc2/C1=C/c1cn(C(=O)c2c(Cl)cccc2Cl)c2ccccc12 | 72.1% (inactive) |
| COP(=O)(OC)C(C)(C)CC(=O)CC(C#N)(C#N)C(C#N)C#N | 103% (inactive) |
| N#CC1c2ccccc2C=CN1C(=O)CCCl (stereo not given) | 65.5% (inactive) |
| CC(=O)Nc1nc2ccc(NS(=O)(=O)c3cccc4c(N(C)C)cccc34)cc2[nH]1 | 27.8% (inactive) |
| O=c1[nH]ncc(Br)c1Br | 65.5% (inactive) |
| Cc1ccc(/C=C2\CN(Cc3cn(CCNc4ccnc5cc(Cl)ccc45)nn3)C/C(=C\c3ccc(C)cc3)C2=O)cc1 | -28.8% (active) |
| COc1nccnn1 | 185% (inactive) |
| CCCNC(=O)Nc1ccc2cc3ccc(NC(=O)NCCC)cc3nc2c1 | 74.9% (inactive) |
| CN1CCN(CCCOc2ccc3nc(Nc4ccc(C(F)(F)F)c(Cl)c4)ccc3c2)CC1 | 12.5% (inactive) |
| CC(=O)OC[C@]1(C)C=C2C(=O)[C@](C)(O)C3(CC3)C(C)=C2[C@H]1OC(C)=O | 96.4% (inactive) |
| O=S(=O)(NCCCNc1nccc(-c2c(-c3ccc(F)c(O)c3)nc3occn23)n1)c1ccc(Cl)cc1 | 94.2% (inactive) |
| O=C1CCC(N2C(=O)c3cccc(NCCOCCOCCNC(=O)c4cc5c(o4)C(=O)c4ccccc4C5=O)c3C2=O)C(=O)N1 (stereo not given) | -9.95% (active) |
| COc1ccc2[nH]cc(C(c3cc(F)cc(F)c3)c3c[nH]c4ccc(OC)cc34)c2c1 | 131% (inactive) |
